FMDV Renilla – shows antiviral activity in FMDV Renilla assay | FMDV replicon cells, Renilla luciferase signal | Potency, µM (doses to about 57.5 µM), for the others: at the top dose activity change, negative = inhibition, usual class: inhibitors | 0.32% of 120,000 active | AID 1745857; further: nearly all actives have a fitted effect of over 55% in size
FMDV antiviral – antivirals against foot and mouth disease virus | 0.23% of 120,000 active | Potency, µM (series often up to 57.5 µM), for inactives: at the highest dose activity change, negative = inhibition, most hits filed as inhibitors | FMDV antiviral cell assay, firefly luciferase signal; further: nearly all actives have a fitted effect of over 60% in size
Numbers without * were called inactive; ? = inconclusive; ! = a repeat was not active; [ ] = dose if it differs, or a comment. Hits are enriched below; roughly 0.45% of the tested compounds scored in any of these assays. The call rests on the fitted dose curve. On the % scale 0 is the no-effect control and ±100 the full control effect; potency means the concentration at half of the fitted maximal effect.

SMILES	FMDV Renilla	FMDV antiviral
Cc1cc2ccccc2n1-c1ccc(C(=O)N2CCC(C(=O)NCc3ccccc3Cl)CC2)s1	4%	24%
O=C(Nc1ccccn1)c1ccc(C2SCCCS2)cc1	22%	13µM*
Nc1nccnc1C(=O)NCc1ccc(OCc2cccc(F)c2)cc1	11µM*	?
O=S(=O)(Nc1ccc(-c2cn3ccsc3n2)cc1)c1cccs1	98%	129%
CCOc1nc2ccccc2nc1N1CCC(C(=O)Nc2cccc(F)c2)CC1	-5%	-4%
Cc1ccc2c(c1)SC(C(=O)Nc1ccc(C)c(S(N)(=O)=O)c1)C2 (stereo unspecified)	-20%	0%
O=C(CS(=O)(=O)c1ccc2ccccc2c1)c1ccc(Cl)cc1	117%	10%
CCOc1ccc(Nc2nc(N3CCOCC3)c3cnn(C)c3n2)cc1	3%	2%
Cn1cc(S(=O)(=O)N2CCCC(C(=O)Nc3nn(Cc4ccc(F)cc4)cc3Cl)C2)cn1 (stereo unspecified)	-16%	-12%
O=C(CSc1nnnn1C1CC1)N1CCCC1c1ccc2c(c1)OCCO2 (stereo unspecified)	-5%	4%
Cc1ccc(Cl)cc1-n1ncc2c(NC3CCCCC3)ncnc21	25µM*!	?
COc1ccc(-c2nc(SCc3cc(=O)c4cc(C)ccc4[nH]3)n[nH]2)cc1	?	-16%
CC(=O)c1c(C)[nH]c(C(=O)C(C)OC(=O)c2ccc(F)cc2)c1C (stereo unspecified)	-6%[1.06 µM]	-24%
Cc1c2cnn(-c3ccccc3)c(=O)c2c(C)n1CC(=O)N1CCN(c2cccc(Cl)c2)CC1	-3%	-8%
CCNC(=O)NC(=O)C(C)Sc1nnc(N2CCCCC2)n1-c1ccc(C)cc1 (stereo unspecified)	62%	-3%
CC(C)N(C)S(=O)(=O)N(C)CC1COc2ccccc2O1 (stereo unspecified)	-3%	2%
CCOC(=O)c1ccc(NC(=O)c2cnn3c(=O)c4c(n(CC)c23)CCN(Cc2ccc(OC)cc2)C4)cc1	8%	-15%
COC(=O)c1ccc(NC(=O)CN(C)S(=O)(=O)c2ccc3c(c2)CCCC(=O)N3)cc1	1%	-3%
Cc1cc(C)nc(NS(=O)(=O)c2ccc(NC(=O)c3nc(SC(C)C)ncc3Cl)cc2)n1	11µM*	-9%
COc1nc(C(=O)NCC(C)N(C)C)cc2ccccc12 (stereo unspecified)	-15%	-14%
Cc1cc2cc(NS(=O)(=O)c3c(C)cccc3[N+](=O)[O-])ccc2[nH]1	109%	0%
COC1C(O)CC(OC2C(O)CC(OC3C(O)CC(OC4CCC5(C)C(CCC6[C@@H]5CC(O)C5(C)C(C7=CC(=O)OC7)CCC65O)C4)OC3C)OC2C)OC1C (stereo partly specified)	0.5µM*	?
Oc1c(Br)cc(Cl)cc1Cc1cc(Cl)cc(Br)c1O	3.5µM*	?
Oc1ccc(-c2nc(-c3ccc(Br)cc3)no2)cc1	18%	64%
C=C(C)COc1ccc2c(C)c(CC(=O)NCCc3ccc(S(N)(=O)=O)cc3)c(=O)oc2c1	3.5µM*	4µM*
SMILES	FMDV Renilla	FMDV antiviral
Cc1cc(C(=O)Cn2c(Cl)nc3c2c(=O)n(C)c(=O)n3C)c(C)n1C	15%	35%
CCc1ccc(Nc2c3c(nc4ccccc24)CCC3)cc1	?	25µM*
CSc1cccc(C(=O)Nc2cc(F)c(F)cc2Cl)c1	19%	0%
CCC1CN(C(=O)N2CCC(C(=O)N3CCN(c4cc(C)ccc4C)CC3)CC2)c2ccccc2O1 (stereo unspecified)	?	20µM*
CSc1ccc(NC(=O)c2ccc3c(c2)NC(=O)CCS3)cc1	10µM*	?
Cc1cc(N2CCOCC2)nc(Nc2ccc(NC(=O)CCc3ccccc3)cc2)n1	4µM*	5µM*
O=C(Cc1n[nH]c(=O)c2ccccc12)Nc1ccccc1F	-3%	92%
Cc1nc2cc(F)ccc2cc1C(=O)NCc1ccc(C(=O)N2CCCC2)cc1	2.5µM*	6.3µM*
COc1ccccc1NC(=O)c1cnc(N2CCCCC2)c2ccccc12	20%	0%
CC12CC[C@H]3[C@@H](CCC4(O)CC(O[N+](=O)[O-])CCC34CO[N+](=O)[O-])C1(O)CCC2C1=CC(=O)OC1 (stereo partly specified)	10µM*	?
CCN(CC)C(=S)SC(C(=O)c1ccccc1)c1ccccc1 (stereo unspecified)	12%	9%
COc1ccc(Nc2cc(C)nc(Nc3ccc(NC(=O)CC(C)C)cc3)n2)cc1	28µM*	?
Cn1cnc2c1c(=O)n(CCCSc1nc3ccccc3[nH]1)c(=O)n2C	8%	12%
COc1ccc(-c2onc(C)c2C)cc1S(=O)(=O)N(C)Cc1ccco1	?	32µM*
Cc1cc(OC(C)C(=O)NN)ccc1Cl (stereo unspecified)	-9%[1.06 µM]	?
CCn1c(C)c(/C=C/c2cc[n+](C)cc2)c2ccccc21	14µM*	?
C=CCNC(=O)NC(=O)COC(=O)c1c(C)c(CC)nc2ccccc12	25µM*	18µM*
O=C(CSc1nnc2ccc(-c3cccs3)nn12)NC1CCCC1	12%	17%
COc1ccc(NC(=O)c2ccc(NC(=O)N3CCSc4ncccc43)cc2)cc1	5%	2%
CCOC(=O)NC(c1ccccc1)C(C(=O)OCC)C(=O)OCC (stereo unspecified)	22%	7%
CCOc1ccccc1Oc1ccc(CNC(=O)c2nccnc2N)cn1	14µM*	16µM*
CC(O)c1ccc(-c2ccc(CNCCc3ccccc3)o2)cc1 (stereo unspecified)	-8%	9%
COc1cc(CCC(=O)Nc2ccc3oc(-c4ccc(Cl)cc4)cc(=O)c3c2)on1	5%	50%
CNc1oc(/C=C/c2ccc(OC)c(OC)c2)nc1C#N	-1%	0%
Cn1nc(CC(=O)Nc2ccc(O)cc2)c2ccccc2c1=O	-24%	?
SMILES	FMDV Renilla	FMDV antiviral
Cc1nc(N2CCC(C(=O)Nc3cccc(Cl)c3C)CC2)c2c(C)c(C)oc2n1	-3%	-3%
COc1ccc(Nc2cc(C)nc(Nc3ccc(NC(=O)C4CCCCC4)cc3)n2)cc1	28µM*	?
Nc1nccnc1C(=O)NCc1ccnc(OCc2ccccc2)c1	10µM*	22µM*
COc1cc(/C=C/C(=O)c2ccccc2C)cc(OC)c1OC(F)F	28µM*	?
COc1ccc(C(=O)Nc2ccc3c(c2)N(C2CCCC2)C(=O)c2ccccc2S3)cc1OC	10µM*	?
O=C(O)CC(NC(=O)c1ccccc1F)c1ccc(OC2CCCC2)cc1 (stereo unspecified)	0%	0%
COc1ccc(CNC(=O)COc2ncnc3ccc(Br)cc23)cc1	-5%	5%
C=CCNC(=O)CN1CCN(C(=O)Cn2c(C)cc3ccccc32)CC1	-3%	9%
CCc1ccccc1Nc1nc(-c2c(C)nc3sccn23)cs1	?	-25%
CCOC(=O)COc1ccc2c(=O)c(Oc3ccc(C(=O)OC)cc3)c(C(F)(F)F)oc2c1	-3%	4%
CCCCc1ccc(-c2csc(NC(=O)COCc3nc4ccccc4c(=O)[nH]3)n2)cc1	-8%	119%
CCCSc1nnc2n(C)c(=O)c3c(n12)-c1ccccc1CC31CCCCC1	-20%	-11%
C[C@H]1O[C@@H](O[C@H]2CC[C@@]3(C)[C@H](CC[C@@H]4[C@@H]3C[C@@H](O)[C@]3(C)[C@@H](C5=CC(=O)OC5)CC[C@]43O)C2)C[C@H](O)[C@@H]1O[C@H]1C[C@H](O)[C@H](O[C@H]2C[C@H](O)[C@H](O[C@@H]3O[C@H](CO)[C@@H](O)[C@H](O)[C@H]3O)[C@@H](C)O2)[C@@H](C)O1	-78%	-80%[11.5 µM]
N#Cc1cccc(NC(=O)c2ccc3c(c2)OCCCO3)c1	0%	152%
NS(=O)(=O)c1ccc(NC(=O)c2ccc3c(c2)CCN3S(=O)(=O)c2ccccc2)cc1	65%	-9%
CCOC(=O)C1CCCN(S(=O)(=O)c2ccc3c(c2)CCCN3C(C)=O)C1 (stereo unspecified)	151%	-32%
Cc1ccccc1NC(=O)c1sc2nc3c(cc2c1N)CN(C(C)C)CC3	14µM*	?
C=CCC1(CC=C)CNCCN1	7%	12%

Screening results as filed in PubChem BioAssay.
